Laboratory results published in PubChem BioAssay (NCATS).
Inconclusive results are not listed. Calls of active or inactive are those of the source. Calls come from the whole dose curve; as a rule, active = well fitted curve in the direction sought with a large enough effect; inconclusive = small, poorly fitted or top-dose-only effect, or another doubt; inactive = no such curve, though single readings can be large; an effect the other way counts as inactive or inconclusive.

target: Rap guanine nucleotide exchange factor 3 (Homo sapiens) (UniProt O95398); assay: Confirmatory qHTS for antagonist of cAMP-regulated guanine nucleotide exchange factor 3 (EPAC1) (AID 1645880); settings: EPAC1 Rap1B-BODIPY-GDP exchange, fluorescence; activity, negative = inhibition: at 115 µM (top of the series); note: nearly all actives have a fitted effect of over 55% in size;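 for activity, negative = inhibition: plate controls were DMSO only for no effect and full effect of the ATA control for full effect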
In short: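 Released BODIPY-GDP fluoresces less than Rap1-bound BODIPY-GDP; the signal is followed at 480/540 nm at 5-min intervals over 30 min, after 5 min at room temperature. Reactions contain 100 nM EPAC1, 250 nM RAP1B-BODIPY-GDP and 50 uM GDP; results are normalized to ATA and DMSO.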
Potency is the fitted concentration of half-maximal effect.

Chain of Rap guanine nucleotide exchange factor 3 (Homo sapiens) (O95398 whole entry, looked up): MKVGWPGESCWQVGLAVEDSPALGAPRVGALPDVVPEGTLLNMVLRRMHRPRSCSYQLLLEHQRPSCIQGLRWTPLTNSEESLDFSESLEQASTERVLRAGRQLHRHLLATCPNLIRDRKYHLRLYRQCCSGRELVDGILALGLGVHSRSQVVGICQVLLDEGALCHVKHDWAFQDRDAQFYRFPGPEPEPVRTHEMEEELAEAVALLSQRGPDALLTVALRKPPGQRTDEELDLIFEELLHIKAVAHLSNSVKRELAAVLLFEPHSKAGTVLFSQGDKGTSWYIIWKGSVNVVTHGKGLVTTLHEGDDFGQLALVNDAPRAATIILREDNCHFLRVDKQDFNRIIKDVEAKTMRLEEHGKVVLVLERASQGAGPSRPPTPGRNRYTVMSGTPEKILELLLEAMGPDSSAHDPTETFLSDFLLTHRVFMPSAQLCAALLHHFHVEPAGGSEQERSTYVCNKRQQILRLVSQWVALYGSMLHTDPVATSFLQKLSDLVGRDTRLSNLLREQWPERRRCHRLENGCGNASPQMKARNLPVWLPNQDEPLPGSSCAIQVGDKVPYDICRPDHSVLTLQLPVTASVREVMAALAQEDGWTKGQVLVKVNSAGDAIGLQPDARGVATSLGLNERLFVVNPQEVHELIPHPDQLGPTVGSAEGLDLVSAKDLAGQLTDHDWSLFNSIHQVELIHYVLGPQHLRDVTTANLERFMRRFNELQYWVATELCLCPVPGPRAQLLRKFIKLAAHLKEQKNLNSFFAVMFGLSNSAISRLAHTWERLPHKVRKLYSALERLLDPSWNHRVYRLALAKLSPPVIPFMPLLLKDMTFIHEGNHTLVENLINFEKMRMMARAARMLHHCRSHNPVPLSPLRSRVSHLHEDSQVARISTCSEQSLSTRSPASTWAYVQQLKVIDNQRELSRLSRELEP

Potency, inactive:
Cc1ccc(N=Cc2c(O)n(-c3nccs3)c(=O)c3ccccc23)c(C)c1, CSc1ncccc1C(=O)OCc1c(F)cccc1Cl, O=C(C1=NN(c2ccccc2)C2C(=O)N(c3ccccc3)C(=O)C12)c1ccccc1 (stereo not given), CCOC(=O)c1ccc2[nH]cc(C(C)=O)c(=O)c2c1, COc1cccc(C(=O)c2sc3nc(-c4ccccc4)cc(C(F)(F)F)c3c2N)c1, CN(C)c1ccc(-c2cc3ccccc3c(=O)o2)cc1, CN(C)c1ccc(/C=C/c2ccnc3c(Cl)cccc23)cc1, CNC(=O)c1csc(Cc2c(Cl)sc3ccc(Cl)cc23)n1, CCN(CC)c1ccc2cc(C(=O)NNC(=O)c3ccc(S(=O)(=O)N4CCCCC4)cc3)c(=O)oc2c1, O=C1N(Cc2ccccc2)c2ccc(Cl)cc2C12OCCO2, COc1ccc(NC(=O)c2csc3c2CCCCC3)c(OC)c1, Cc1cc(N(C)C)c(C)cc1/C=C/c1ccnc2ccccc12, COC(=O)c1cc2oc(C)cc2n1Cc1ccc(C)cc1, N#C/C(=C\c1ccc(Sc2ccc(Cl)cc2)o1)c1nc2ccccc2[nH]1, C=Cc1ccc(CC2(C)C(=O)Nc3ccc(-c4cccnc4)cc32)cc1 (stereo not given), CCCCNc1ccc2c3c(cccc13)C(=O)N(CCCC)C2=O, O=C(C(=Cc1ccc(O)cc1)c1ccccc1)c1ccccc1, COc1ccc(-c2csc3nc(C)nc(N4CCCCC4)c23)cc1OC, CC(=Nc1ccc(C)cc1C)c1sc2ccccc2c1O, CC(C)CC(=NNC(=O)c1ccncc1)c1cc(Cl)ccc1O, COCCN1C(=O)/C(=C/c2ccc(N3CCCC3)cc2)SC1=S, COc1ccc(Oc2ncc3nc(C)c(=O)n(Cc4cccs4)c3n2)cc1, COc1cc2c(cc1OC)C1(C)N(CC2)C(C(C)=O)=NN1c1ccc(Cl)cc1 (stereo not given), CN(C(=O)c1cc2c(cc1Br)OCO2)c1cccc2ccccc12

Potency, active:
Cc1cc([N+](=O)[O-])c2[nH]c(C(=O)N/N=C/c3ccccc3C(=O)O)c(-c3ccccc3)c2c1 67.5 µM, CC(C)(C)c1ccc(-n2nc(C#N)c(Cl)cc2=O)cc1 42.6 µM

target: Rap guanine nucleotide exchange factor 4 (Homo sapiens) (UniProt Q8WZA2); assay: Confirmatory qHTS for agonist of cAMP-regulated guanine nucleotide exchange factor 4 (EPAC2) (AID 1645884); settings: EPAC2 GEF activity, Rap1B-BODIPY-GDP fluorescence; series mostly up to 154 µM;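 note: nucleotide exchange releases bodipy-GDP from Rap1 and this lowers its fluorescence; nearly all actives have a fitted effect of over 65% in size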; for activation: % is set by controls: 0 for no effect and ±100 for the full control effect
Sequence (Q8WZA2 whole entry, looked up): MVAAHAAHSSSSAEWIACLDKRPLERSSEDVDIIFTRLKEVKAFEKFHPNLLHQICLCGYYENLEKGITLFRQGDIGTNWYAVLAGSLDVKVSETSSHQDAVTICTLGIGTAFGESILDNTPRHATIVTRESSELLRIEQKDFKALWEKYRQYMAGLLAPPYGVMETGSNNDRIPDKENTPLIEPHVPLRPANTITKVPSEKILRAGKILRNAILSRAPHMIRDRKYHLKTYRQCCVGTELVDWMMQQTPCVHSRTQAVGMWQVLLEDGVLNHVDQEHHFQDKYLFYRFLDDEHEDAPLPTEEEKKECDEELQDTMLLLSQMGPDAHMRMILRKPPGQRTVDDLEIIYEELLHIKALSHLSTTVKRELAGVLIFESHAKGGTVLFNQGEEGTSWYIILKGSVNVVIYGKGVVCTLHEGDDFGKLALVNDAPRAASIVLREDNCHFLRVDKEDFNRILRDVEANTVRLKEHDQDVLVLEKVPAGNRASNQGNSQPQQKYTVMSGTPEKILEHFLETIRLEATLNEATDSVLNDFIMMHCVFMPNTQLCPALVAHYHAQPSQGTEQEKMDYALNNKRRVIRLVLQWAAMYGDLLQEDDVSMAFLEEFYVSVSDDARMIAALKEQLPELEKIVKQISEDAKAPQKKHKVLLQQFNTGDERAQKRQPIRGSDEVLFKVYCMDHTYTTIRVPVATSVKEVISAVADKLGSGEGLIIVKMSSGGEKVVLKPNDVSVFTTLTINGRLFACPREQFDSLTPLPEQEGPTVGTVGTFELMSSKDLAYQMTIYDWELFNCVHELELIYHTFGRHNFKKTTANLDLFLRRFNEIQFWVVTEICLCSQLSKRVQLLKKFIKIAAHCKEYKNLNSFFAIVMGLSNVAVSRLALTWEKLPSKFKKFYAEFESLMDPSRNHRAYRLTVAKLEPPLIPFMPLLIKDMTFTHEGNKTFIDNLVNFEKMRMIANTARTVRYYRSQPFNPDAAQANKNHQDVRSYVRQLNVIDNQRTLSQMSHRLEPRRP

Potency, active:
COC(=O)C1=NN(c2ccc(C)cc2)C2(S1)SC(C(C)=O)=C(C)N2c1ccccc1 (stereo not given) 100 µM, CC(=O)Nc1ccc(Nc2c3c4c(cccc4n(C)c2=O)C(=O)c2ccccc2-3)cc1 100 µM, CCSc1nnc(-c2sc3nnc(-c4ccccc4)c(-c4ccccc4)c3c2N)o1 112 µM, COCc1c(C(=O)N2CCc3ccccc32)oc2ccccc12 112 µM, CCN(CC)c1ccc2cc(C(=O)NNC(=O)c3ccc(S(=O)(=O)N4CCCCC4)cc3)c(=O)oc2c1 112 µM, CC(=Nc1ccc(C)cc1C)c1sc2ccccc2c1O 100 µM, CC(C)CC(=NNC(=O)c1ccncc1)c1cc(Cl)ccc1O 100 µM, COCCN1C(=O)/C(=C/c2ccc(N3CCCC3)cc2)SC1=S 112 µM

Potency, inactive:
COC(=O)CCc1nc2cc(Cl)ccc2n(Cc2ccccc2)c1=O, Cc1ccc(NC(=O)CSc2nnc(-c3cc4occc4n3C)n2-c2ccccc2C)c(Cl)c1, O=C1c2ccccc2-c2onc3c(Br)cc(NC4CCCCC4)c1c23, CSc1ncccc1C(=O)OCc1c(F)cccc1Cl, COc1cccc(C(=O)c2sc3nc(-c4ccccc4)cc(C(F)(F)F)c3c2N)c1, Cc1cc([N+](=O)[O-])c2[nH]c(C(=O)N/N=C/c3ccccc3C(=O)O)c(-c3ccccc3)c2c1, COc1ccc(NC(=O)c2csc3c2CCCCC3)c(OC)c1, COC(=O)c1cc2oc(C)cc2n1Cc1ccc(C)cc1, O=C(C(=Cc1ccc(O)cc1)c1ccccc1)c1ccccc1, COc1ccc(Oc2ncc3nc(C)c(=O)n(Cc4cccs4)c3n2)cc1

activation, inactive:
O=C(NCCOc1ccc(F)cc1)c1ccccc1SCc1ccccc1 7.88% [at 17.1 µM, percent relative to cAMP agonist control], Cc1ccccc1C(=O)O/N=C(\c1ccccc1)c1ccccn1 8.13% [at 17.1 µM, percent relative to cAMP agonist control], O=C(C1=NN(c2ccccc2)C2C(=O)N(c3ccccc3)C(=O)C12)c1ccccc1 (stereo not given) 11% [at 17.1 µM, percent relative to cAMP agonist control], O=C1N(Cc2ccccc2)c2ccc(Cl)cc2C12OCCO2 2.15% [at 17.1 µM, percent relative to cAMP agonist control], CCCCNc1ccc2c3c(cccc13)C(=O)N(CCCC)C2=O -62.3% [at 17.1 µM, percent relative to cAMP agonist control], COc1cc2c(cc1OC)C1(C)N(CC2)C(C(C)=O)=NN1c1ccc(Cl)cc1 (stereo not given) 18% [at 17.1 µM, percent relative to cAMP agonist control]
